# High-throughput results deposited in PubChem BioAssay by Center for Chemical Genomics, University of Michigan.
# HIV TAR-Tat: TAR RNA-Tat peptide displacers, HIV-1, primary screen, biochemical, FRET, FAM/TAMRA-labeled Tat. HIV-1 TAR RNA, Tat peptide displacement FRET; hits give high values. z-score (test concentration not listed). 100,000 tested, 0.6% active; active = z-score of 3 or more in at least 2 runs
# CDC25B CDK2 inh: primary biochemical HTRF screen for blockers of M-phase inducer phosphatase 2 binding to CDK2/cyclin A; P30305+P24941; z-score (no concentration beside the values); HTRF CDC25B-CDK2/CyclinA binding, anti-His/anti-Flag; hits give high values; 94,000 tested, 0.72% active; in the data active = z-score above about 3.2
# * marks the source's active call; other numbers are inactive results; . = not tested or not shown; ! = not confirmed by another sample. Shown are actives, neighbours in structure and some others; about 0.93% of the full set was active somewhere.
SMILES,HIV TAR-Tat,CDC25B CDK2 inh
COc1ccc(C2C3=C(Nc4nc(N)[nH]c(=O)c42)c2ccccc2C3=O)cc1 (stereo unspecified),3.7*,13.8*
COc1cc(C2CC(=O)N3CN(Cc4ccccc4)CSC3=C2C#N)cc(Br)c1O (stereo unspecified),0.52,3.48*
CC1=C(C(=O)OCC2CCCO2)C(c2ccccc2F)C2=C(CC(C)(C)CC2=O)N1 (stereo unspecified),0.14,-0.72
COCCOC(=O)C1=C(C)Nc2nc3ccccc3n2C1c1ccc(OC)c(OC)c1 (stereo unspecified),-1.44,0.17
Oc1ccc(Cl)cc1C=Nc1ccc2cn[nH]c2c1,.,9.07*
Brc1ccc(C(c2c[nH]c3ccccc23)c2c[nH]c3ccccc23)s1,.,16.2*
Cc1cn2c(=O)c(S(=O)(=O)Nc3ccc(C(C)C)cc3)c(C)nc2s1,-1.14,.
Cn1c(=O)n(C/C=C/c2ccccc2)c(=O)c2c1nc1n2CCN1c1ccc(F)cc1,11.5*,.
Nc1cc2c(=O)c3cc(Cl)cc(Cl)c3[nH]c2c2c1C(=O)c1ccccc1C2=O,.,10.1*
CCN(CC)c1ccc(NC(=O)CSc2ccsc2[N+](=O)[O-])c(C)c1,11.7*,3.83
COc1ccc2c(c1OC)C(=O)O[C@@H]2[C@H]1c2c(cc3c(c2OC)OCO3)CCN1C,4.27,-1.45
O=C(NCc1cccn1Cc1ccccc1)NCC1CCCO1 (stereo unspecified),-0.64,.
COc1cccc(-c2nc3c(c(=O)[nH]2)Cc2cc(Cl)ccc2O3)c1O,4.89*,-0.74
CC(C)(C)c1ccc(N/C=C(\C#N)C(=O)c2ccsc2)cc1,.,13.4*
CCC1CCCCN1CCCNC(=O)C1CCCN(S(=O)(=O)N2CC(C)CC(C)C2)C1 (stereo unspecified),1.33,.
COc1cc(C2C3=C(Nc4nc(N)[nH]c(=O)c42)c2ccccc2C3=O)ccc1O (stereo unspecified),5.64*,2.72
CCCCN1COc2c(cc(Cl)c3cccnc23)C1,2.12,17.3*
COCCNc1ncnc2onc(C)c12,0.29,.
O=C(O)c1cc2ccccc2nc1-c1ccco1,34.6*,0.87
O=C(CSc1nc2ccccc2c(=O)[nH]1)NCc1ccc2c(c1)OCO2,13.6*,.
CC(C)(C)c1nnc2sc(/C=C/c3ccco3)nn12,-2.21,-1.53
COc1cc(C2CC(=O)N3CN(c4ccc(C)cc4)CSC3=C2C#N)cc(Br)c1O (stereo unspecified),-0.6,1.68
CC(C)CCN1CSC2=C(C#N)C(c3ccc(Cl)cc3)CC(=O)N2C1 (stereo unspecified),0.8,0.66
CC(C)Cn1c(=O)c(C(=O)Nc2ccc(O)cc2)c(O)c2ccccc21,.,-2.75
COc1cc2occ(-c3cc4c(cc3OC)OCO4)c(=O)c2cc1OC,0.74,.
SMILES,HIV TAR-Tat,CDC25B CDK2 inh
Cn1cc(S(=O)(=O)c2ccccc2)c(=O)c2cc(F)ccc21,21.2*,-1.56
Cc1[nH]nc(-n2cnnc2)c1NS(=O)(=O)c1ccc(Br)cc1,0.65,1.41
Cc1nn(-c2ccccc2)c(-n2cccc2)c1C(=O)Nc1ccc2c(c1)OCCO2,1.56,-0.96
CCc1nnc2c(Nc3cc(C)ccc3O)nc3ccccc3n12,0.36,.
O=C(O)C1Cc2c([nH]c3ccccc23)CN1 (stereo unspecified),.,15.9*
CC(=O)Nc1cccc(OCc2cc(=O)n3oc(C)cc3n2)c1,8.06*,-1.96
Cc1ccsc1CCN1CSC2=C(C#N)C(c3ccc(Cl)cc3)CC(=O)N2C1 (stereo unspecified),2.05,3.23*
Cc1cccc(N2CCN(c3cc(C(=O)O)c4cc(N)ccc4n3)CC2C)c1 (stereo unspecified),6.55*,.
CC(C)c1nnc(NC(=O)C(=O)c2c[nH]c3ccccc23)s1,2.02,-1.28
Cc1ccc(Nc2nc(N3CC(C)OC(C)C3)nc3c2cnn3C)cc1C (stereo unspecified),0.02,.
CN1CCN(C(=O)c2noc3c2COc2ccccc2-3)CC1,0.65,-2.25
O=C1CC(c2ccc(Br)cc2)C2=C(CC(c3cccs3)CC2=O)N1 (stereo unspecified),0.36,3.84
Cn1c(=O)c2c(c3ccccc31)OC(=O)CC2c1ccccc1 (stereo unspecified),-0.31,-0.44
CCOc1ccc(-c2csc(-c3cc4c([nH]c3=O)CC(c3ccco3)CC4=O)n2)cc1 (stereo unspecified),-5.33,18.9*
O=C(Nc1cccc2cccnc12)c1ccco1,-0.13,5.61*
N[C@H](CO)C(=O)O,.,-0.64
O=C(Nc1cc(F)c2nc(N3CCCC3)ccc2c1)C1CCCCC1,-0.29,.
CC1=C(c2ccc(F)cc2)S(=O)(=O)N=C1Nc1cc(C)ccn1,-0.13,.
CCOc1ccc2nc(NC(=O)Nc3cc(Cl)c(OC)cc3OC)sc2c1,1.33,-2.26
Cc1ccc(C2NC(=O)c3n[nH]c(-c4ccco4)c32)cc1 (stereo unspecified),-3.48,-0.08
COc1ccc(-c2cc(N3CCOCC3)nc(C)n2)cc1,0.18,0.71
CCOC(=O)c1nc(Nc2ccc(N3CCC(C)CC3)cc2)c2c(C)noc2n1,0.75,.
CN(C)c1ccc(C2Nc3cccc4cccc(c34)N2)cc1,1.52,-0.66
CC(C)C(=O)N(c1cc2sc(=O)oc2c2ccccc12)S(=O)(=O)c1cccs1,0.5,6.95*
CCOc1cccc(-c2nc3c(c(=O)[nH]2)Cc2cc(Br)ccc2O3)c1O,4.04,-1.27
SMILES,HIV TAR-Tat,CDC25B CDK2 inh
Cc1nc(N=Nc2ccc(C(=O)O)cc2)c(COP(=O)(O)O)c(C=O)c1O,.,-2.46
CCOc1cc(C2CC(=O)Nc3nc(SCc4ccccc4C)[nH]c(=O)c32)ccc1O (stereo unspecified),1.76,-0.18
CC(C)Cn1cc(NC(=O)Nc2ccc(Br)cc2F)c2ccccc2c1=O,-0.05,14.5*
COc1ccc(C2CC(=O)N3CN(c4ccccc4OC)CSC3=C2C#N)cc1 (stereo unspecified),-2.12,4.26*
Nc1ccc(O)c2c1C(=O)c1c(N)ccc(O)c1C2=O,.,-2.59
CC(C)(C)C(=O)NCC(c1ccco1)S(=O)(=O)c1ccc(F)cc1 (stereo unspecified),2.05,.
Cc1cc2c3c([nH]c2cc1S(=O)(=O)Nc1cccnc1)CCCC3=O,7.64*,.
O=C(NCCN1CCc2ccccc2C1)Nc1ccccc1F,-0.3,-0.6
C=CCSc1nnc(NC(=O)c2cc(=O)c3cc(Cl)ccc3o2)s1,2.2,0.15
Cc1[nH]ccc2c1[nH]c1cc(=O)ccc12,22.4*,.
Cc1cc(C)cc(Nc2ncnc3c2cnn3C)c1,1.35,.
Cc1ccc2[nH]c3c(=O)n(CCN4CCCCC4C)cnc3c2c1 (stereo unspecified),1.02,-1.3
O=C(O)c1ccc2c(c1)C1C=CCC1C(c1ccc(Cl)cc1)N2 (stereo unspecified),18.5*,-0.83
Cc1ccc2oc(C(=O)Nc3sc4c(c3C(=O)NCc3ccco3)CCC4)cc(=O)c2c1,-2.28,-0.74
O=C(Nc1cccc2cccnc12)C(=O)Nc1cccc2cccnc12,.,-2.04
O=C1COc2ccc(S(=O)(=O)N(CCc3ccccc3)Cc3ccccc3)cc2N1,2.75,.
CC(c1ccccc1)N1CSC2=C(C#N)C(c3ccc(F)cc3)CC(=O)N2C1 (stereo unspecified),2.8,2.96
CCCc1nn2c(=O)cc(CSc3nc(-c4ccco4)nc4cc(=O)[nH]n34)nc2s1,0.67,.
Cc1cc(C)c2nc(C)cc(Nc3ccc(N(C)C)cc3)c2c1,3.65,-2.83
Cc1csc2nc(COc3ccccc3)cc(=O)n12,-0.35,-1.19
CCOCCCNc1ncc2c(n1)CC(c1ccco1)CC2=O (stereo unspecified),.,-0.75
Nc1ccc(-c2nc3cc4ccccc4cc3[nH]2)cc1,0.2,-4.03
Cc1nc(-c2csc(S(=O)(=O)Nc3ccc(F)cc3C)c2)no1,2.06,.
O=C1c2ccccc2-c2onc3c(N4CCOCC4)cc(Nc4ccc5c(c4)OCO5)c1c23,-0.81,0.7
Cc1cc(NCc2ccc(F)cc2)n2nc(-c3ccco3)nc2n1,-1.38,.
O=C1c2ccccc2-c2onc3c(N4CCN(C(=O)c5ccco5)CC4)cc(NCCO)c1c23,7.37*,0.78
